# This is part of a sample that, as a whole, favours compounds with a hit. Of some 83,000 tested, about 20% had one in any assay.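 How to read the values: 0–100, growth inhibition (40 = 60% inhibited); 0, no net growth; -100 to 0, cell death (-40 = 40% of starting cells died; -100 = all dead).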 A number with no mark means an inactive call. Activity calls are given as the source filed them. Rule for the calls: active = growth percent below 10; inactive = the rest.
# Tested on: HL-60(TB) leukemia
# Experiment: NCI-60 one-dose screen, 48 h (100 = growth as untreated, 0 = no growth, -100 = all killed)
# Details: 10 µM unless noted
row,SMILES,growth
1,O=C(CCCCCCNC(=O)C(O)(O)C(F)(F)F)Nc1ncc(-c2ccccc2)s1,11.2%
2,N#Cc1c(-c2ccc(F)cc2)cc(-c2c[nH]c3ccccc23)nc1-c1c[nH]c2ccccc12,98.9%
3,COc1ccc(S(=O)(=O)NCCCNc2nccc(-n3cnc4ccccc43)n2)cc1,110%
4,COc1ccc(-c2cc(C(=O)N=Nc3c(O)[nH]c4ccccc34)c3ccccc3n2)cc1OC,106%
5,NCCNC(=O)c1cccc(COc2ccccc2NC(=O)c2cc(Br)c(Br)[nH]2)c1,69.5%
6,C[C@@H]1CN(c2ccc3ncc(C#Cc4cncc(C(=O)Nc5ccc(CN6CCN(C)CC6)c(C(F)(F)F)c5)c4)n3n2)C[C@H](C)O1,-30.7% (active)
7,COc1c(N2CC3CCCNC3C2)c(F)cc2c(=O)c(C(=O)N/N=C/c3ccc4c(c3)OCO4)cn(C3CC3)c12 (centres undefined),75.8%
8,COC1CCN(Cc2ccc3c(NNC(=O)c4cnccn4)nc4cc(F)ccc4n23)C1 (centres undefined),-19.4% (active)
9,Cc1cn(-c2cc(NC(=O)c3cncc(C#Cc4cnc5ccc(O[C@H]6CCOC6)nn45)c3)cc(C(F)(F)F)c2)cn1,37.6%
10,COc1ccc(-n2c(SCc3n[nH]c(=S)o3)nc3ccc(Cl)cc3c2=O)cc1,109%
11,COC(=O)c1cccc(NC2=CC(=O)C(C)=C(C)C2=O)c1,42%
12,Cc1ccc(-c2cc3nc(C(Cl)Cl)nc(C)n3n2)cc1,107%
13,O=C(Nc1ccc(Cl)c(C(F)(F)F)c1)Nc1ccc2oc(=O)ccc2c1,26%
14,CCN1C(=O)N(CC)C2SC(N/N=C/c3ccc(F)cc3)=NC21 (centres undefined),2.85% (active)
15,C=C(C)[C@@H]1CC[C@]2(C(=O)NC3CCCCC3)CC[C@]3(C)[C@H](CC[C@@H]4[C@@]5(C)CC[C@H](N)C(C)(C)[C@@H]5CC[C@]43C)[C@@H]12,74.5%
16,CC(=O)c1c([Si](C)(C)C)c2cc(C#N)ccn2c1C(=O)c1ccc(Br)cc1,97.8%
17,Nn1c(=O)n(-c2cccc(C(F)(F)F)c2)c(=O)c2cc(-c3ccc(F)cc3F)ccc21,-45.9% (active)
18,Clc1cccc(/C=N/Nc2nc(N/N=C/c3cccc(Cl)c3)nc(N3CCCCC3)n2)c1,97%
19,N#Cc1cccc(CN2CCC3=C(C2)C(=O)N(Cc2ccc(Cl)cc2)C2=NCCCN23)c1,11.7%
20,Cc1cnc2nc(NN)[nH]n12,100%

row,SMILES,growth
1,CCOC(=O)/C(F)=C/C1CC1CCc1cccc(C(F)(F)F)c1 (centres undefined),91.4%
2,O=C(CSc1nnc(-c2cccs2)n1-c1ccccc1)Nc1ccccc1,76%
3,O=C(Nc1ccc(Br)cc1)Nc1nc2ccc([N+](=O)[O-])cc2s1,-44.3% (active)
4,O=C1c2c(c3c4cccnc4[nH]c3c3ccc4ccccc4c23)C(=O)N1CCN1CCCCC1,35.4%
5,COc1cc2oc(-c3cccc(NC(=O)c4cccc([N+](=O)[O-])c4)c3)cc(=O)c2c(OC)c1OC,68.9%
6,Brc1ccc(-c2cc(-c3ccc4c(c3)OCCO4)n[nH]2)s1,3.16% (active)
7,Nc1ccccc1NC(=O)c1ccc(NC(=O)C/C=C/c2cccnc2)cc1,12.6%
8,CCCNNC(=O)c1ccc(-c2ccc(NC(=O)CCCCCCC(=O)N[C@H](C(=O)N3C[C@H](O)C[C@H]3C(=O)N[C@@H](C)c3ccc(-c4scnc4C)cc3)C(C)(C)C)cc2)cc1,18.1%
9,Cc1ccc(NC(=O)Nc2nc3ccc([N+](=O)[O-])cc3s2)cc1,-17.2% (active)
10,CC(C)(C)Nc1nc2c(OCCc3ccccc3)cccn2c1-c1ccccc1Cl,-31.6% (active)
11,Cn1nc(Nc2ccccc2)c(C(=O)NN)c1N,105%
12,Cc1ccccc1NC(=O)/C=C/c1ccc(OCCOc2ccc3c(C)cc(=O)oc3c2)cc1,97.2%
13,COc1ccc(NC2=C(Br)C(=O)C(C)=C(C)C2=O)cc1OC,-34.6% (active)
14,O=C(Nc1cc(Cl)cc(Cl)c1)Nc1nc2ccc([N+](=O)[O-])cc2s1,-50.1% (active)
15,O=C(CN1C(=O)S/C(=C\c2ccccc2)C1=O)Nc1ccc(C(=O)/C=C/c2cc3ccccc3nc2Cl)cc1,80.2%
16,NC1C2CCC1CN(c1cnc(C(=O)Nc3cc(F)cc4cccnc34)cn1)C2 (centres undefined),9.98% (active)
17,CC[C@@H](CO)Nc1ccc2ncc(C#Cc3cncc(C(=O)Nc4ccc(CN5CCN(C)CC5)c(C(F)(F)F)c4)c3)n2n1,-27.3% (active)
18,Cc1ccc2c(n1)C(=O)C(Cl)=C(Nc1cccc(C(F)(F)F)c1)C2=O,32.3%
19,C#C[C@]1(O)CC[C@H]2[C@@H]3CC=C4c5sc(-c6ccc(OC)cc6)nc5CC[C@]4(C)[C@H]3CC[C@@]21C,21.1%

# From PubChem BioAssay (NCI)
